An excerpt weighted towards active compounds, which were near 21% of everything screened.
HCV inh – inhibitors of hepatitis C virus infection; Potency, µM (top dose mostly 41.8 µM), hits mostly inhibitors; 340,000 tested, 3.4% active; Huh7.5.1 HCVcc-Cre infection, luciferase reporter, 44 h
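Cells (1,000/well) were plated 4 h before compound, then infected with HCVcc-Cre virus (~0.5 moi). After 44 h further culture, infection was read as luciferase luminescence following a 15 min substrate incubation at room temperature.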
Pf growth 48h – P. falciparum growth inhibition at 48 hours (one generation); P. falciparum luciferase growth in erythrocytes, 48 h; Potency, µM (doses to about 28.7 µM), actives largely listed as inhibitors; 310,000 tested, 5.9% active
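Compounds are pin-transferred into medium, infected erythrocytes (2% hematocrit, 0.1% parasitemia final) are added, and plates sit one parasite generation at 37 C in 5% CO2. Detection reagent is then added and luminescence measured.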
CHX counter – counter-screen hit for Shiga toxin inhibitors, cycloheximide; cell reporter, cycloheximide protein synthesis inhibition counterscreen; max response, %; 300,000 tested, 12% active; AID 2314; in the data active means max response mostly above about 13%, no sharp cut-off; inactive means mostly below about 14%; further: read at 38.3 µM for the half of the compounds with a filed dose
Shiga toxin inh – Shiga toxin inhibition; 290,000 tested, 9.2% active; Vero cells, Shiga toxin protein synthesis inhibition reporter; inhibition, % at 38.7 µM; AID 2315; in the data active means inhibition mostly above about 28%, no sharp cut-off; inactive means mostly below about 43%
Pf growth 96h – inhibits malaria parasite growth, 96 h; AID 504834; P. falciparum luciferase reporter growth, 96 h; Potency, µM (highest dose often 28.7 µM), usual class: inhibitors; 320,000 tested, 6.9% active
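96 h incubation, 37 C, 5% CO2, of luciferase-reporter P. falciparum-infected RBCs (2% hematocrit, 0.05% parasitemia final) with test compounds; endpoint luminescence.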
AMA1 RON2 block – AMA1-RON2 (P. falciparum) interaction inhibition; AlphaScreen AMA1-biotinylated RON2 peptide binding; Potency, µM (top dose mostly 58.2 µM), most hits filed as inhibitors; 360,000 tested, 0.2% active; further: nearly all actives have a fitted effect of over 45% in size
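AMA1 (3D7) with his tag at 25 nM final met compounds first, then biotinylated RON2 peptide at 25 nM; detection used donor plus acceptor beads, 10 µg/mL apiece, read by AlphaScreen after 30 min at room temperature.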
Numbers stand for hits; – = inactive; ? = inconclusive; · = not tested or not shown; [ ] = another dose, or the depositor's remark. Unless noted, the call rests on the fitted dose curve; in most records, active means well fitted curve in the direction sought with a large enough effect; inconclusive means small, poorly fitted or top-dose-only effect, or another doubt; inactive means no such curve, though single readings can be large; an effect the other way counts as inactive or inconclusive.

SMILES	HCV inh	Pf growth 48h	CHX counter	Shiga toxin inh	Pf growth 96h	AMA1 RON2 block
Cc1ccc(S(=O)(=O)N(C)c2ccc(OC(C)C(=O)N3CCCC3)cc2)cc1C (stereo not drawn)	–	12µM	·	·	?	–
CC(C)(C)Nc1ncnc2c1cnn2-c1ccccc1	–	–	56.8	95.6	–	–
CCOc1ccc(S(=O)(=O)N(CC(=O)NCc2cccnc2)c2ccc(F)cc2)cc1	–	–	–	–	–	–
Cc1cc(C)nc(NC(=NCCc2c[nH]c3ccccc23)NC(=O)Nc2ccccc2)n1	?	5.2µM	–	–	4.7µM	–
CC(C)c1nc2oc3c(=O)[nH]cnc3c2c2c1COC(C)(C)C2	–	–	–	–	–	–
CCOc1ccccc1C(=O)NC(C(=O)NCCc1ccccn1)C(C)C (stereo not drawn)	–	·	·	·	·	–
CC(=O)c1cccc(NC(=O)N2CCC(c3ccc(C)cc3)C2)c1 (stereo not drawn)	–	–	–	49	–	–
COC(=O)c1cc(C)sc1NC(=O)C1CC(=O)NN1Cc1ccccc1 (stereo not drawn)	–	–	–	–	?	–
CC(C)C(NC(=O)c1ccc2c(c1)OCCO2)c1nc2ccccc2[nH]1 (stereo not drawn)	–	–	–	–	–	–
COc1ccccc1N(CC(O)Cn1ccnc1C)S(=O)(=O)c1ccccc1 (stereo not drawn)	–	–	–	–	–	–
c1ccc2c(c1)oc1c(Nc3ccc(CN4CCOCC4)cc3)ncnc12	?	–	92	106	?	–
N#C/C(=C1\CCCN1)c1ccc2ccccc2n1	?	–	–	–	–	–
CC(=O)Nc1ccc(S(=O)(=O)NN=c2sc3ccccc3n2C)cc1N	·	·	·	·	·	–
O=C(NCCCCCCNC(=O)OCc1ccccc1)OCc1ccccc1	–	·	·	·	·	?
COc1ccc(C)cc1-n1nnnc1SCC(=O)N1CCC(C(=O)Nc2nccs2)CC1	–	–	–	–	1.65µM	–
CC1CN(C(=O)c2ccc(COc3ccc4ccccc4c3)o2)CC(C)O1 (stereo not drawn)	–	–	27	57	–	–
Cc1ccsc1/C=C1/NC(=O)N(Cc2ccc(F)cc2)C1=O	–	?	–	–	–	–
CCC(C)OC(=O)C1=C(C)NC2=C(C(=O)C(C(=O)OC)C(C)C2)C1c1ccc(N(C)C)cc1 (stereo not drawn)	?	?	–	–	?	–
O=C(Nc1ccc(Cl)cc1)Nc1cnccn1	–	–	27	–	–	–
N#C/C(=C\c1c(N2CCC(C(N)=O)CC2)nc2ccccn2c1=O)S(=O)(=O)c1ccc(Cl)cc1	–	–	–	–	–	–
CCOC(=O)C1CCN(C(=O)CC(C)c2ccccc2)CC1 (stereo not drawn)	–	–	–	–	?	–
Clc1ccc(OCc2nn3c(C4CCCCC4)nnc3s2)cc1	–	–	–	–	9.28µM	–
COc1ccc(/C=C/C(=O)NC(=S)N2CCN(c3ccccn3)CC2)cc1	–	–	19	56	–	–
Cc1onc(-c2c(F)cccc2Cl)c1C(=O)Nc1cc2cc([N+](=O)[O-])ccc2oc1=O	·	·	·	·	·	–
COc1ccc(N2CCN(CC(=O)Nc3ccc(C)c(C)c3)CC2)cc1	–	–	–	–	–	–
SMILES	HCV inh	Pf growth 48h	CHX counter	Shiga toxin inh	Pf growth 96h	AMA1 RON2 block
CC(C)c1ccc(NC(=O)Nc2cnccn2)cc1	?	–	61	73	–	–
CCCCC(CC)CNC(=O)c1ncn[nH]1 (stereo not drawn)	–	–	–	–	?	–
Cc1ccnc2nc(NC(=O)c3ccco3)nn12	–	–	25.7	47.8	–	–
Cc1ccc(S(=O)(=O)N2[C@@H](c3ccc(Cl)cc3)C(C(=O)O)=CC[C@H]2c2ccc3c(c2)OCO3)cc1	–	9.28µM	·	·	8.28µM	–
CCOC(=O)CSc1nc2cc(C(=O)OC)ccc2c(=O)n1CCN1CCOCC1	–	–	–	–	?	–
O=C(CCC(=O)N1CCOc2ccccc21)NC1CCN(Cc2ccccc2)CC1	–	–	–	–	–	–
CCOC(=O)N1CCN(c2c(Nc3ccc4c(c3)OCCO4)c(=O)c2=O)CC1	–	·	53	64	–	–
CCOC(=O)C1=C(C)N=C2SC(CC)C(=O)N2C1c1cccc(F)c1 (stereo not drawn)	–	–	–	–	10µM	–
Cc1ccc[n+](CC(=O)c2ccc(-c3ccccc3)cc2)c1	–	–	–	–	?	–
